# High-throughput results as filed in PubChem.
# D2 ag-1: agonists of human D2 dopamine receptor | activation, % at 2 µM | AID 485358 | HEK293 T-REx D2 cells, calcium flux agonist mode | P14416 | hit rate 0.53% among 340,000;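 active = activation over 3 SD above normal in the single-dose calcium agonist read, cut at about 30% in these data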
# Target sequence (P14416 whole entry, looked up): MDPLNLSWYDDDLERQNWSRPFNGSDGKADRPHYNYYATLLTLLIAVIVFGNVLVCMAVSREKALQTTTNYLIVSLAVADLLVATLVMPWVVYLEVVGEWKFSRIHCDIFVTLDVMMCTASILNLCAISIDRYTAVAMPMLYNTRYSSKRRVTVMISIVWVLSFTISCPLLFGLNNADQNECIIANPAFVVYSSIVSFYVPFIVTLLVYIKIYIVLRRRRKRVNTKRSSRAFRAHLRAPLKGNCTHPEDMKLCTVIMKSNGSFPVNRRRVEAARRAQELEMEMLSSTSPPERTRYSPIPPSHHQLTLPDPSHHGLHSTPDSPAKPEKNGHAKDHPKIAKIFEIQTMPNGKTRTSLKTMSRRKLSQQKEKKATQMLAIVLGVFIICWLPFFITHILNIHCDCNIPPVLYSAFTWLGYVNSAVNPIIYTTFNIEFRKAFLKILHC
#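 Calcium-flux readout, 1 cycle/sec over 180 s following compound pin transfer, in inducible HEK293 Trex D2 cells (force-coupled); dopamine controls included. Positive calcium responses during this window marked compounds as potential agonists.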
# B2AR arrestin: beta2AR (human) beta-arrestin recruitment activity. P07550. beta-arrestin recruitment to beta2AR, cell-based reporter. Potency, µM (top dose mostly 46.1 µM), most hits filed as activators. hit rate 0.02% among 330,000. AID 492947; active = well fitted activation curve with a large enough effect; note: nearly all actives have a fitted effect of over 65% in size
# D2 PAM-1: positively modulates the human D2 dopamine receptor allosterically; P14416; potentiation, % at 10 µM; HEK293 T-REx D2, calcium flux, EC20 dopamine potentiation; hit rate 0.34% among 340,000; AID 485347;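 active = potentiation over 3 SD above the plate norm, cut at about 30% in these data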
#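 Tetracycline-induced HEK293 T-REx cells force-coupled to calcium signalling expressed D2; compounds were pin-added after a 10 s baseline, read kinetically 180 s, then an EC20 dopamine challenge followed with a further 180 s calcium read.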
# D2 ag-2: agonists of human D2 dopamine receptor (beta-arrestin). activation, % (concentration not given with the values). AID 624465. DiscoveRx PathHunter D2 beta-arrestin, luminescence, 90 min; 100% = 57 uM dopamine signal. hit rate 0.084% among 360,000. P14416; in the data active = activation above about 40%
#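 DiscoveRx PathHunter D2 beta-arrestin cells (2,100/well) attached overnight, then compound-stimulated 90 min at 37 C in HBSS/10 mM HEPES/0.1% Tween-20 buffer; beta-galactosidase complementation read by luminescence after 1 h at ambient temperature. Dopamine 57 uM final (EC100) as control.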
# D2 PAM-2: potentiates the human D2 dopamine receptor allosterically; hit rate 0.23% among 360,000; P14416; DiscoveRx D2 beta-arrestin cells, luminescence, 90 min; 100% = 57 uM dopamine signal; potentiation, % (test concentration not listed); in the data active = potentiation above about 50%
#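 PathHunter D2 cells, attached overnight at 37 deg C, received compound in DMSO plus dopamine at EC20 (50 nM final) for 90 min at 37 deg C. Beta-arrestin recruitment was read as luminescence after 1 h with detection reagent at ambient temperature.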
# D2 antagonist: antagonists of human D2 dopamine receptor | P14416 | HEK293 TREx D2 cells, calcium flux, dopamine EC80 | inhibition, % at 10 µM | hit rate 2% among 340,000 | AID 485344; in the data active = inhibition above about 30%; inactive = below that, where a call was filed
#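 In this primary screen, negative modulation is detected by tracking calcium flux after an EC80 dopamine challenge in inducible HEK293 T-REx D2 cells preexposed to test compound for 180 s.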
# A number is an active result; – = inactive; ? = inconclusive; · = no result given; ! = repeats disagree. The list is not random: actives were taken first. Their share in the collection is about 2.4%.
SMILES,D2 ag-1,B2AR arrestin,D2 PAM-1,D2 ag-2,D2 PAM-2,D2 antagonist
CCN1CCN(c2cc(N3CCc4ccccc4C3)c(F)cc2[N+](=O)[O-])CC1,–,–,–,–,–,62
O=C(/C=C/c1ccccc1)N1CCC(N2CCC(C(=O)N3CCOCC3)CC2)CC1,–,–,–,–,–,–
Cc1ccc(C(=O)C(C)OC(=O)CNS(=O)(=O)c2ccc(C)cc2)cc1 (centres undefined),–,–,–,–,–,–
CC(C)(C)C(=O)NCCc1nc(-c2ccccc2)no1,·,·,·,–,–,·
CCCCOc1ccc(-c2nc(-c3cccnc3)no2)cc1,–,–,–,–,–,34.4
CC(NC(=O)Nc1ccc(F)cc1)C(c1cccs1)N1CCCC1 (centres undefined),·,–,·,–,–,·
COc1ccc(-c2cn[nH]c2-c2ccc(OCc3ccc(F)cc3)cc2O)cc1OC,–,–,–,–,–,45
CC(=O)NC1CC2CCCC(C1)N2C(=O)Nc1c(C)cccc1C (centres undefined),·,·,·,–,–,·
COc1ccc(C(c2sc3nc(C)nn3c2O)N2CC(C)OC(C)C2)cc1OC (centres undefined),·,–,–,–,–,·
Cc1cc(C)n(C(=O)CNc2ccccc2Cl)n1,–,–,–,–,–,32
CCC(O)(CCN1CCCCC1)c1ccccc1 (centres undefined),–,–,–,–,–,–
CCC(C)(C)NC(=O)CN(Cc1ccc2c(c1)OCO2)C(=O)CCC(=O)Nc1nccs1,–,–,–,–,–,41
COc1cc(C(=O)Nc2ccc(Cl)c([N+](=O)[O-])c2)cc(OC)c1OC,–,–,–,–,–,37
COc1ccc(S(=O)(=O)NC(C)C(=O)N2CCCC2)cc1C (centres undefined),–,–,–,–,–,32
COc1ccc(C(=O)NNC(=S)NC(=O)C(C)(C)C)cc1,92.4,–,–,–,–,61.9
CCC(=O)N1CCc2cc(OC)c(OC)cc2C1COc1ccc(C(=O)OC)cc1 (centres undefined),–,–,40,–,–,–
COc1ccccc1N(CC(O)Cn1ccnc1C)S(=O)(=O)c1ccccc1 (centres undefined),–,–,–,–,–,34.3
Cc1ccccc1/C(N)=N/OC(=O)c1cccs1,·,–,·,?,139,·
Cc1cc(OCC(=O)Nc2ccc(Br)cc2)cc2c1C(=O)CC(C)(C)O2,–,–,–,–,–,41
CCOC(=O)N1CCN(C(=O)C2CCN(S(=O)(=O)c3cc(C)ccc3OC)CC2)CC1,–,–,–,–,–,33
Cc1cccc(N2CC(C(=O)OCC(=O)c3ccc(OC(=O)c4cccs4)cc3)CC2=O)c1C (centres undefined),–,–,–,–,–,–
Cn1c(-c2ccccc2)cnc1SCC(=O)N1CCCc2ccccc21,–,–,–,–,–,–
CN1CCN(C2=CC3=CC(=C(C#N)C#N)CCC3CC2)CC1 (centres undefined),173,–,–,–,–,49
CCOC(=O)c1sc(N/N=C/c2cc(Br)c(O)c(OC)c2)nc1C,–,–,–,40.7,50.6,–
O=C(NCc1ccc(Cl)cc1)C1CCN(C(=O)Cc2ccccc2)CC1,–,–,–,–,–,–
SMILES,D2 ag-1,B2AR arrestin,D2 PAM-1,D2 ag-2,D2 PAM-2,D2 antagonist
N#CC(c1nc2ccccc2nc1N1CCCCC1)S(=O)(=O)c1ccc(Cl)cc1 (centres undefined),–,–,–,·,·,–
Cc1n[nH]c(C)c1CCC(=O)N/N=C/c1cccc([N+](=O)[O-])c1,–,–,–,–,–,45.5
O=C(CSc1ccc(-c2ccccc2)nn1)Nc1ccc2c(c1)OCCO2,–,–,–,–,–,32.1
Cc1cc(C)n2nc(SCC(=O)N3CCC(C(=O)O)CC3)nc2n1,·,–,·,–,–,·
Cc1ccc(/C=C/c2ccc(=O)n(Cc3ccc(Cl)cc3Cl)n2)cc1,–,–,36,–,–,–
N#C/C(=C/N1CCOCC1)c1ccccc1,·,–,·,–,–,·
COc1ccc(NC(=O)Cn2cnc3sc(C)c(S(=O)(=O)N4CCN(c5ccccc5OC)CC4)c3c2=O)cc1OC,–,·,·,·,·,·
COc1ccc(S(=O)(=O)Nc2ccccc2C(=O)NC(C)(C)C)cc1OC,–,–,–,–,–,–
O=C(CCS(=O)(=O)c1ccccc1)Nc1nc2c(s1)COc1ccccc1-2,–,–,–,–,–,–
COc1ccc(Cl)cc1NC(=S)N1CCN(c2ncccn2)CC1,–,–,–,–,–,–
CCC(=O)Nc1nc2ccc(NC(=O)c3cc(OC)c(OC)c(OC)c3)cc2s1,–,–,31,–,–,–
C(=N\Nc1nc(-c2ccccc2)cs1)/c1ccncc1,–,–,–,–,–,–
CC(C)[C@H](CO)Nc1nc(Nc2ccc(Cl)c(C(=O)O)c2)c2ncn(C(C)C)c2n1,–,–,–,–,–,38.8
CC(=O)c1c(C)oc2c1cc(O)c1ccccc12,–,–,–,–,–,–
COc1ccnc(Oc2ccc(F)cc2)c1C(=O)N/C=N/OCc1cccc(F)c1,–,–,–,–,–,–
O=c1[nH]c(C2CCN(S(=O)(=O)c3ccccc3)CC2)nc2c1nnn2Cc1cccc(Cl)c1,–,–,–,–,–,32
CCSc1nnc(NC(=O)c2csc3c2CCCC3)s1,–,–,–,–,–,40.2
Cc1cc(C)c(C#N)c(N2CCN(Cc3ccccc3)CC2)n1,–,–,–,–,–,74
O=C(c1ccccc1)N1CCC(CC2CC(c3cccc(Br)c3)=NO2)(C(=O)NCC2CCCCC2)CC1 (centres undefined),–,–,–,–,–,31
O=c1[nH]c2cc3c(cc2cc1CN(CCc1ccccc1)Cc1nnnn1C1CCCC1)OCCO3,34.9,–,–,·,·,–
COCCCNCCOc1ccccc1-c1ccccc1,–,–,–,–,–,93
Cc1ccc(NC(=O)N2CCC(C(=O)Nc3ccc(C)cc3C)CC2)cc1,–,–,–,–,–,–
Cc1ccc(S(=O)(=O)N2CCC(C(=O)N/N=C/c3ccccc3[N+](=O)[O-])CC2)cc1,–,–,–,–,–,–
CCCCN1C2CCCC1CC(NC(=O)c1cccc(OC)c1)C2 (centres undefined),–,–,–,–,–,–
O=C(CCN1C(=O)CSc2ccccc21)Nc1ccc(C(F)(F)F)cc1,–,–,–,–,–,88
C=C(C)CN(CC)C(=O)CSc1nc2ncc(Cl)cc2[nH]1,–,–,–,–,–,–
COc1ccc(C2CC(c3cc(Br)ccc3F)n3nnnc3N2)cc1 (centres undefined),–,–,34,–,–,–
